Measured values from PubChem BioAssay AID1159580 (chemical genetic matrix, 2015).
Several values for one entry are separate records, joined by “and”; a condition that tells them apart may be missing. Equal entries are not always repeated. The whole screen tested about 5,500 compounds, of which about 2,000 (36%) were called active. Roughly 18% stayed inconclusive and do not appear here. Rule as the data show it: active = normalized growth mostly below about 0.91 (no sharp cut-off); inconclusive = no clear call, values can overlap the other calls; inactive = mostly above about 0.92. The list shows a part of the results.

Experiment: chemical genetic growth profiling, strain panel (AID 1159580);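 also: tested at 20 µM; growth read once vehicle control cultures reached saturation at 30 °C; 1 = growth at the plate median or of vehicle wells; lower values mean less growth of the strain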
Conditions: growth OD

Measured: normalized growth

NNCc1cccc(O)c1
inactive: S. cerevisiae deletion strains, locus YAL013W, strain DEP1, stronger effect = lower value 0.994 | S. cerevisiae deletion strains, locus YAL040C, strain CLN3, stronger effect = lower value 1.08 | S. cerevisiae deletion strains, locus YBR021W, strain FUR4, stronger effect = lower value 1.07 | S. cerevisiae deletion strains, locus YBR229C, strain ROT2, stronger effect = lower value 1 | S. cerevisiae deletion strains, locus YCL029C, strain bik1, stronger effect = lower value 0.988 | S. cerevisiae deletion strains, locus YCL061C, strain MRC1 (second series), stronger effect = lower value 0.984 | S. cerevisiae deletion strains, locus YDL035C, strain GPR1, stronger effect = lower value 0.969 | S. cerevisiae deletion strains, locus YDL074C, strain BRE1, stronger effect = lower value 0.98 | S. cerevisiae deletion strains, locus YDL101C, strain DUN1, stronger effect = lower value 0.994 | S. cerevisiae deletion strains, locus YDL134C, strain PPH21, stronger effect = lower value 0.994 | S. cerevisiae deletion strains, locus YDL192W, strain arf1, stronger effect = lower value 1 | S. cerevisiae deletion strains, locus YDR101C, strain arx1, stronger effect = lower value 0.989 | S. cerevisiae deletion strains, locus YDR150W, strain NUM1, stronger effect = lower value 0.987 and 0.976 | S. cerevisiae deletion strains, locus YDR162C, strain NBP2, stronger effect = lower value 0.987 | S. cerevisiae deletion strains, locus YDR318W, strain mcm21, stronger effect = lower value 1 | S. cerevisiae deletion strains, locus YDR363W, strain ESC2, stronger effect = lower value 1.01 | S. cerevisiae deletion strains, locus YDR388W, stronger effect = lower value 1.01 | S. cerevisiae deletion strains, locus YDR502C, strain sam2, stronger effect = lower value 0.996 | S. cerevisiae deletion strains, locus YEL061C, strain CIN8, stronger effect = lower value 1 | S. cerevisiae deletion strains, locus YER002W, strain NOP16, stronger effect = lower value 0.995 | S. cerevisiae deletion strains, locus YER110C, stronger effect = lower value 0.968 | S. cerevisiae deletion strains, locus YER155C, strain BEM2, stronger effect = lower value 1 | S. cerevisiae deletion strains, locus YER167W, strain BCK2, stronger effect = lower value 0.99 | S. cerevisiae deletion strains, locus YGL078C, strain dbp3, stronger effect = lower value 0.99 | S. cerevisiae deletion strains, locus YGL086W, strain mad1, stronger effect = lower value 0.984 | S. cerevisiae deletion strains, locus YGL248W, strain PDE1, stronger effect = lower value 0.996 | S. cerevisiae deletion strains, locus YGR078C, strain PAC10, stronger effect = lower value 1 | S. cerevisiae deletion strains, locus YGR135W, strain pre9, stronger effect = lower value 1.02 | S. cerevisiae deletion strains, locus YGR229C, strain SMI1, stronger effect = lower value 1.01 | S. cerevisiae deletion strains, locus YGR252W, strain gcn5, stronger effect = lower value 0.992 | S. cerevisiae deletion strains, locus YHR030C, strain SLT2, stronger effect = lower value 0.994 | S. cerevisiae deletion strains, locus YHR079C, strain IRE1 (second series), stronger effect = lower value 0.987 | S. cerevisiae deletion strains, locus YHR094C, strain hxt1, stronger effect = lower value 0.99 | S. cerevisiae deletion strains, locus YHR129C, strain ARP1, stronger effect = lower value 0.993 | S. cerevisiae deletion strains, locus YHR200W, strain rpn10, stronger effect = lower value 0.986 | S. cerevisiae deletion strains, locus YIL066C, strain RNR3, stronger effect = lower value 0.99 | S. cerevisiae deletion strains, locus YIL073C, strain SPO22, stronger effect = lower value 0.92 | S. cerevisiae deletion strains, locus YIL125W, strain kgd1, stronger effect = lower value 0.971 | S. cerevisiae deletion strains, locus YIR030C, strain dcg1, stronger effect = lower value 0.989 | S. cerevisiae deletion strains, locus YJL095W, strain BCK1, stronger effect = lower value 1.01 | S. cerevisiae deletion strains, locus YJL134W, strain LCB3, stronger effect = lower value 0.987 | S. cerevisiae deletion strains, locus YJL168C, strain set2, stronger effect = lower value 0.981 | S. cerevisiae deletion strains, locus YJL187C, strain SWE1 (second series), stronger effect = lower value 0.991 | S. cerevisiae deletion strains, locus YJR043C, strain POL32, stronger effect = lower value 0.974 | S. cerevisiae deletion strains, locus YJR075W, strain HOC1, stronger effect = lower value 0.99 | S. cerevisiae deletion strains, locus YKL009W, strain mrt4, stronger effect = lower value 0.966 | S. cerevisiae deletion strains, locus YKL068W, stronger effect = lower value 0.98 | S. cerevisiae deletion strains, locus YKL085W, strain MDH1 (second series), stronger effect = lower value 0.991 | S. cerevisiae deletion strains, locus YKL085W, strain MDH1, stronger effect = lower value 0.991 | S. cerevisiae deletion strains, locus YKL190W, strain CNB1, stronger effect = lower value 1 | S. cerevisiae deletion strains, locus YKR001C, strain vps1, stronger effect = lower value 1 | S. cerevisiae deletion strains, locus YLR039C, strain RIC1, stronger effect = lower value 0.928 | S. cerevisiae deletion strains, locus YLR058C, strain SHM2, stronger effect = lower value 0.994 | S. cerevisiae deletion strains, locus YLR102C, strain apc9, stronger effect = lower value 0.982 | S. cerevisiae deletion strains, locus YLR262C, strain YPT6, stronger effect = lower value 0.892 | S. cerevisiae deletion strains, locus YLR268W, strain sec22, stronger effect = lower value 1.01 | S. cerevisiae deletion strains, locus YLR330W, strain CHS5, stronger effect = lower value 0.987 | S. cerevisiae deletion strains, locus YLR342W, strain FKS1 (second series), stronger effect = lower value 0.965 | S. cerevisiae deletion strains, locus YLR371W, strain rom2, stronger effect = lower value 0.967 | S. cerevisiae deletion strains, locus YLR418C, strain cdc73, stronger effect = lower value 1.03 | S. cerevisiae deletion strains, locus YML016C, strain PPZ1, stronger effect = lower value 0.993 | S. cerevisiae deletion strains, locus YML032C, strain rad52, stronger effect = lower value 0.974 | S. cerevisiae deletion strains, locus YML124C, strain tub3, stronger effect = lower value 0.999 | S. cerevisiae deletion strains, locus YMR078C, strain ctf18, stronger effect = lower value 1 | S. cerevisiae deletion strains, locus YMR223W, strain ubp8, stronger effect = lower value 0.988 | S. cerevisiae deletion strains, locus YMR263W, strain SAP30, stronger effect = lower value 1 | S. cerevisiae deletion strains, locus YMR307W, strain GAS1, stronger effect = lower value 1.01 | S. cerevisiae deletion strains, locus YNL067W, strain RPL9B, stronger effect = lower value 0.994 | S. cerevisiae deletion strains, locus YNL128W, strain TEP1, stronger effect = lower value 1.01 and 0.986 | S. cerevisiae deletion strains, locus YNL153C, strain GIM3, stronger effect = lower value 1.02 and 1.01 | S. cerevisiae deletion strains, locus YNL175C, strain NOP13, stronger effect = lower value 0.994 | S. cerevisiae deletion strains, locus YNL197C, strain WHI3, stronger effect = lower value 1.01 | S. cerevisiae deletion strains, locus YNL224C, strain SQS1, stronger effect = lower value 0.987 | S. cerevisiae deletion strains, locus YNL233W, strain BNI4, stronger effect = lower value 1.01 | S. cerevisiae deletion strains, locus YNL250W, strain rad50, stronger effect = lower value 0.969 | S. cerevisiae deletion strains, locus YNL271C, strain bni1, stronger effect = lower value 0.98 | S. cerevisiae deletion strains, locus YNL298W, strain CLA4, stronger effect = lower value 1 | S. cerevisiae deletion strains, locus YNL307C, strain MCK1, stronger effect = lower value 0.997 | S. cerevisiae deletion strains, locus YNL322C, strain KRE1, stronger effect = lower value 0.991 and 0.996 | S. cerevisiae deletion strains, locus YNR052C, strain pop2, stronger effect = lower value 0.981 | S. cerevisiae deletion strains, locus YOL006C, strain TOP1, stronger effect = lower value 0.996 | S. cerevisiae deletion strains, locus YOL012C, strain htz1 0.847 | S. cerevisiae deletion strains, locus YOL147C, strain pex11, stronger effect = lower value 1 | S. cerevisiae deletion strains, locus YOR061W, strain CKA2, stronger effect = lower value 0.993 | S. cerevisiae deletion strains, locus YOR069W, strain VPS5, stronger effect = lower value 1 | S. cerevisiae deletion strains, locus YOR083W, strain WHI5 (second series), stronger effect = lower value 0.953 | S. cerevisiae deletion strains, locus YOR136W, strain idh2, stronger effect = lower value 0.994 | S. cerevisiae deletion strains, locus YOR144C, strain elg1, stronger effect = lower value 0.994 | S. cerevisiae deletion strains, locus YOR184W, strain ser1, stronger effect = lower value 0.974 | S. cerevisiae deletion strains, locus YOR316C, strain cot1, stronger effect = lower value 0.994 | S. cerevisiae deletion strains, locus YPL055C, strain LGE1, stronger effect = lower value 1 | S. cerevisiae deletion strains, locus YPL241C, strain CIN2, stronger effect = lower value 0.967 | S. cerevisiae deletion strains, locus YPR119W, strain clb2, stronger effect = lower value 0.998 | S. cerevisiae deletion strains, locus YPR141C, strain kar3, stronger effect = lower value 0.998 | S. cerevisiae deletion strains, locus YPR163C, strain tif3, stronger effect = lower value 1 | S. cerevisiae deletion strains, locus YPR167C, strain met16, stronger effect = lower value 0.999 | S. cerevisiae deletion strains, strain wtn01, stronger effect = lower value 0.994 | S. cerevisiae strains, strain wild type, stronger effect = lower value 0.994
